Measured values: PubChem BioAssay (NCATS)
Results filed as inconclusive are left out. The source made the active and inactive calls. Unless noted, calls come from the whole dose curve; as a rule, active = well fitted curve in the direction sought with a large enough effect; inconclusive = small, poorly fitted or top-dose-only effect, or another doubt; inactive = no such curve, though single readings can be large; an effect the other way counts as inactive or inconclusive.

Key:
[1] = molecular target: Lysosomal acid glucosylceramidase (Homo sapiens) (UniProt P04062); assay: Glucocerebrosidase-p2 (AID 348; in the data active = potency below about 10 µM; note: potency is the fitted concentration of half-maximal effect); conditions: purified GBA, blue fluorogenic substrate, 40 min
Sequence of Lysosomal acid glucosylceramidase (Homo sapiens) (P04062 whole entry, looked up): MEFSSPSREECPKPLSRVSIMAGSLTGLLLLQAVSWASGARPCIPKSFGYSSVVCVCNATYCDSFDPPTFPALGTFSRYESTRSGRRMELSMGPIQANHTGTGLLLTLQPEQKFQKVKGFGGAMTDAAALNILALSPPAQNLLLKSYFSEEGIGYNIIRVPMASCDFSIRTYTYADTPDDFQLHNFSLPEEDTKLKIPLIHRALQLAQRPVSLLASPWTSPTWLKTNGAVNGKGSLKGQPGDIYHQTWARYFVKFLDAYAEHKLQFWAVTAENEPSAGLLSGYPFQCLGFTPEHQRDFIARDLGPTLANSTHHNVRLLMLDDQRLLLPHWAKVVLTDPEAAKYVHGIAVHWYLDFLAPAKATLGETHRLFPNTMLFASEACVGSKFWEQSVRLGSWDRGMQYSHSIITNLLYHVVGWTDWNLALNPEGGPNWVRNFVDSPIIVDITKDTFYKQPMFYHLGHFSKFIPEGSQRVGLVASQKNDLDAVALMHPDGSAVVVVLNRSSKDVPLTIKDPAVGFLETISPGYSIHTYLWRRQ
Procedure, shortened: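 Normal human glucocerebrosidase (0.2 nM) with blue fluorogenic substrate (80 uM final) in citrate/phosphate pH 5.9 with 10mM sodium taurocholate, 0.01% tween-20; 40 min RT, NaOH/glycine stop; fluorescence Ex 365/Em 440; AC50 from a titration from 0.6 nM upwards.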

[2] = AP1 Signaling Pathway (AID 357; active = well fitted curve in either direction with a large enough effect, not every such curve was filed as active; note: % is set by controls: 0 for no effect and ±100 for the full control effect); conditions: ME-180 AP-1-bla reporter, EGF-induced, beta-lactamase ratio, 5 h; at 7.69 µM (top of the series) unless noted
Procedure, shortened: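 ME-180 cells with beta-lactamase reporter under AP-1 response element, stimulated with EC50 EGF; compounds tested in titration series, 5 h at 37 °C. CCF4 substrate added 2.5 h at room temperature; 460/530 nm emission ratio gave %activity and AC50.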

[3] = molecular target: Cytochrome P450 1A2 (Homo sapiens) (UniProt P05177); assay: p450-cyp1a2 (AID 410; calls by dose curve; note: potency is the fitted concentration of half-maximal effect;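 for activity change, negative = inhibition: -100% = full effect of reference inhibitor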); conditions: recombinant CYP1A2, luciferin-ME demethylation, luminescence; series mostly up to 57 µM
Sequence of Cytochrome P450 1A2 (Homo sapiens) (P05177 whole entry, looked up): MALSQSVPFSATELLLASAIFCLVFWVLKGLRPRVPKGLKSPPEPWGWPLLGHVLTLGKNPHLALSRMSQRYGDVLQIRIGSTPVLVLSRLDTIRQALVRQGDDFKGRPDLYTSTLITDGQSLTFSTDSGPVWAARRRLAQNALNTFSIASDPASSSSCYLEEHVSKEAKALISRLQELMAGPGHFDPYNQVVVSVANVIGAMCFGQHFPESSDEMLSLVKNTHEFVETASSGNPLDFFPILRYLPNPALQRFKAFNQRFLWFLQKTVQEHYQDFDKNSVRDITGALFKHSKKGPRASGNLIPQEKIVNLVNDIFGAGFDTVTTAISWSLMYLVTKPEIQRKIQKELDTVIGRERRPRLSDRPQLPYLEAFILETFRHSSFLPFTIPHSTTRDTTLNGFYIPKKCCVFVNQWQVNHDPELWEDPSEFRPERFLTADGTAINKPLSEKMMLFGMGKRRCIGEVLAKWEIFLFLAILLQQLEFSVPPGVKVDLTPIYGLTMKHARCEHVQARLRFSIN
Procedure, shortened: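 Read-out is luminescence from luciferin produced by CYP1A2 demethylation of Luciferin-ME (100uM, at Km). Detection reagent stopped the 60 min NADPH-dependent reaction; signals were normalized to 57 uM furafylline.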

[4] = NFAT Signaling Pathway (AID 444; active = well fitted curve in either direction with a large enough effect, not every such curve was filed as active;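 note: carbachol stimulus at about its EC50 of 1 µM final; % is set by controls: 0 for no effect and ±100 for the full control effect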); conditions: Jurkat NFAT-bla M1, carbachol, beta-lactamase ratio, 5 h; at 7.69 µM (top of the series) unless noted
Procedure, shortened: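 Jurkat cells carrying an NFAT-driven β-lactamase reporter and co-transfected muscarinic M1 receptor were treated with compound plus carbachol (1 uM final, an EC50 level) for 5 h at 37 °C. CCF4 loading followed for 1 h at RT; 460/530 nm ratio gave %activity.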

[5] = Stat Signaling Pathway (AID 446; active = well fitted curve in either direction with a large enough effect, not every such curve was filed as active;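 note: ME-180 cervical cancer cells given 40 pM IL-6 alongside compound; SIE-controlled beta-lactamase reporter measured as 460/530 nm FRET emission ratio; % is set by controls: 0 for no effect and ±100 for the full control effect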); conditions: ME-180 SIE beta-lactamase reporter, IL-6 stimulated, 5 h; at 7.69 µM (top of the series) unless noted
Procedure, shortened: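 Normalization used AC90 stimulation (300 pM IL-6) and AC90 inhibition (125 nM pan-JAK inhibitor at 40 pM IL-6). The underlying signal is SIE-driven beta-lactamase in ME-180 cells after 5 h IL-6 exposure with compound.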

[6] = molecular target: Glucocorticoid receptor (Homo sapiens) (UniProt P04150); assay: GR-GFP Redistribution (AID 450;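 active = compounds whose dose series gives a full or clear partial fitted curve of increased nuclear translocation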; note: potency is the fitted concentration of half-maximal effect); conditions: U2OS GR-GFP nuclear translocation, laser cytometry, 2 h
Sequence of Glucocorticoid receptor (Homo sapiens) (P04150 whole entry, looked up, the tested form may be a part): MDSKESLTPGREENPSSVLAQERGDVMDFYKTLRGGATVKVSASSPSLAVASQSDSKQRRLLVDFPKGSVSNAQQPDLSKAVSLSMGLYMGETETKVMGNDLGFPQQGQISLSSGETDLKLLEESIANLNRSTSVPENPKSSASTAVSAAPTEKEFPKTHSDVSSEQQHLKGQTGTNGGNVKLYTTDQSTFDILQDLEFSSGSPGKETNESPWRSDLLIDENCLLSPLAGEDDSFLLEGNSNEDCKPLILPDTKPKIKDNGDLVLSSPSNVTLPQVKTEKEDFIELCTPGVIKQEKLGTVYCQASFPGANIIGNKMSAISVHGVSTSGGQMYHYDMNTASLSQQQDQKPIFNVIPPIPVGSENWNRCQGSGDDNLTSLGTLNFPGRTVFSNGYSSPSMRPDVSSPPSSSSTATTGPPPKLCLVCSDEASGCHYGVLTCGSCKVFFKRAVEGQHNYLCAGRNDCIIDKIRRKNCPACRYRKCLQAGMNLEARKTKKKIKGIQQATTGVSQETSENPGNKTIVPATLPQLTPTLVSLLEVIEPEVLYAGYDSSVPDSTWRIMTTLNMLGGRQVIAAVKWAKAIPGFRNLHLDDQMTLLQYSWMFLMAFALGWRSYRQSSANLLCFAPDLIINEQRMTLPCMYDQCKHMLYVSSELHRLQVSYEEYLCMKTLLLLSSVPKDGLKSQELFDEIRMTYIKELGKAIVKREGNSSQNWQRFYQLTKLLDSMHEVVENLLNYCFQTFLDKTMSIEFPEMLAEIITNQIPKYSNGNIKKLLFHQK

[7] = molecular target: Glucocorticoid receptor (Homo sapiens) (UniProt P04150); assay: GR-EFC Redistribution (AID 451; calls by dose curve; note: potency is the fitted concentration of half-maximal effect); conditions: CHO-K1 GR-EFC translocation, beta-gal luminescence, 2 h
Procedure, shortened: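 CHO-K1 cells stably expressing nuclear-localized β-gal enzyme acceptor and GR fused C-terminally to the enzyme donor fragment; ligand-driven nuclear translocation restores β-gal by complementation. Compounds titrated up to 46 uM final, 2 h at 37 °C; luminescence read.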

[8] = qHTS Assay for Lipid Storage Modulators (AID 1519; calls by dose curve); conditions: Drosophila S3 cells, BODIPY lipid droplet/cell ratio, laser cytometry, cells loaded with oleic acid; for activity change, negative = inhibition: at 57.5 µM (top of the series)
Procedure, shortened: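 Cells seeded at 5,000 per well were treated with compounds over a concentration series and loaded with oleic acid (400 uM, as added). Lipid droplet fluorescence (488 nm excitation, 500-530 nm channel) was read by laser-scanning cytometry and normalized to 20 uM Triacsin C.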

[9] = molecular target: Dual specificity protein kinase CLK4 (Homo sapiens) (UniProt Q9HAZ1); assay: qHTS Assay for Inhibitors of CDC-like Kinase 4 (Kinase-Glo Assay) (AID 1770); conditions: recombinant Clk4, Kinase-Glo ATP depletion luminescence; series mostly up to 66.7 µM; note: nearly all actives have a fitted effect of over 65% in size; note: potency is the fitted concentration of half-maximal effect
Sequence of Dual specificity protein kinase CLK4 (Homo sapiens) (Q9HAZ1 whole entry, looked up): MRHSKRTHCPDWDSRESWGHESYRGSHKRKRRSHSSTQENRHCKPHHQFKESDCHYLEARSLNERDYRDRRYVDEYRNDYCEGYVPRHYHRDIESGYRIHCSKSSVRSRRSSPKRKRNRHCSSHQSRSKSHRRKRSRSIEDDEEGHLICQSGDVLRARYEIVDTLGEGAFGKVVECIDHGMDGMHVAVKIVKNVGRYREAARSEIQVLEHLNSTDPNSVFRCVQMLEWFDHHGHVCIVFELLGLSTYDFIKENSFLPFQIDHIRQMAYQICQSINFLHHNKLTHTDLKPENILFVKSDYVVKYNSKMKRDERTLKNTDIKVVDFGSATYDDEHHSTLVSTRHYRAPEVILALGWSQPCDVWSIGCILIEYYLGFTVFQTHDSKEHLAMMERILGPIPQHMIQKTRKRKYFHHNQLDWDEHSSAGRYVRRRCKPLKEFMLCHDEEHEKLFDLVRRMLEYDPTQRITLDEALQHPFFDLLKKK
Procedure, shortened: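 Recombinant human Clk4 (25 nM) phosphorylated RS repeat peptide (100 uM) with 1 uM ATP in Tris pH 7.5/MgCl2/EGTA/DTT/Triton buffer for 4.5 h at room temperature. Residual ATP was quantified by Kinase-Glo luciferase luminescence.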

[10] = molecular target: Dual specificity protein kinase CLK4 (Homo sapiens) (UniProt Q9HAZ1); assay: qHTS Assay for Inhibitors of CDC-like Kinase 4 (ADP-Glo Assay) (AID 1771); conditions: recombinant CLK4, ADP-Glo luminescence; series mostly up to 80 µM; note: nearly all actives have a fitted effect of over 70% in size; note: potency is the fitted concentration of half-maximal effect
Procedure, shortened: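 In this ADP-Glo format, 1 uM ATP and 100 uM RS peptide served as substrates for 25 nM Clk4 in Mg2+/EGTA/DTT/Triton buffer; reactions ran 1 hr at room temperature before luminescent ADP quantification.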

[11] = Primary qHTS for small molecule stabilizers of the endoplasmic reticulum resident proteome: Secreted ER Calcium Modulated Protein (SERCaMP) assay (AID 1508630); conditions: SH-SY5Y GLuc-SERCaMP (Gaussia luciferase released on ER calcium loss) secretion, thapsigargin, luminescence; series mostly up to 38.4 µM; note: % is set by controls: 0 for no effect and ±100 for the full control effect
Procedure, shortened: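 The SH-SY5Y reporter protocol was run at 3 concentrations up to 38.3 uM (primary) or 11 concentrations (follow-up): 16 h compound, 100 nM thapsigargin for 4 h, then extracellular luciferase luminescence.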

[12] = molecular target: Mitogen-activated protein kinase 10 (Mus musculus) (UniProt Q61831); assay: JNK3 AlphaScreen Assay (AID 530; active = well fitted curve in either direction with a large enough effect, not every such curve was filed as active); conditions: JNK3 lysate, c-Jun phosphorylation; series mostly up to 57.1 µM
Procedure, shortened: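 Biotinylated GST-cJun(1-79) served as substrate for JNK3 in HepG2 lysates stimulated with IL-1beta and TNF-alpha. ATP was 10 uM final, pH 7.6. Ser73 phosphorylation was quantified by AlphaScreen (680 nm excitation).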

[13] = molecular target: 3',5'-cyclic-AMP phosphodiesterase 4B (Homo sapiens) (UniProt Q07343); assay: qHTS Assay for Inhibitors of PDE-IV (AID 607; active = well fitted activation curve with a large enough effect in the main read-out, with a control signal flat, not every such curve was filed as active; note: % of control where 0% means no effect); conditions: HEK293 ACTOne CNG channel cells, membrane potential fluorescence; series mostly up to 22.9 µM
Sequence of 3',5'-cyclic-AMP phosphodiesterase 4B (Homo sapiens) (Q07343 whole entry, looked up): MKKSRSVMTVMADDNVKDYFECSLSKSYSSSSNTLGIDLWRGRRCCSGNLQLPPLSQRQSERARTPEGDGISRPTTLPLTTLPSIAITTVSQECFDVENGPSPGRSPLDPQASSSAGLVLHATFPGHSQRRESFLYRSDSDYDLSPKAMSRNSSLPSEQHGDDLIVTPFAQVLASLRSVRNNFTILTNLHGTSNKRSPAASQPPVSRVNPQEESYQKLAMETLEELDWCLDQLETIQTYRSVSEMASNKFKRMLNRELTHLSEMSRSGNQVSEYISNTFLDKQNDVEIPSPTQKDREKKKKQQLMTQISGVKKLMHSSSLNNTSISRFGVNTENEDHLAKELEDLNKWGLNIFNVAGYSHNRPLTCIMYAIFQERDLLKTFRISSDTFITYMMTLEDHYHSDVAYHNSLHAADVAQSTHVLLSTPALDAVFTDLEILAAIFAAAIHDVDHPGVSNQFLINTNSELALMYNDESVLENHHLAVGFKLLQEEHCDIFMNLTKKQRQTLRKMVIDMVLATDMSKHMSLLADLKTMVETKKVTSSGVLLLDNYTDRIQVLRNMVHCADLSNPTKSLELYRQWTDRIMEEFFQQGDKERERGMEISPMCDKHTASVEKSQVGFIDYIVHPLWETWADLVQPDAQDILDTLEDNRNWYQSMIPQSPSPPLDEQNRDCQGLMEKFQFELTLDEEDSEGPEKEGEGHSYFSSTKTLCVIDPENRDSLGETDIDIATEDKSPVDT
Procedure, shortened: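 HEK293 ACTOne cells with CNG channel (1000/well), endogenous PDE4; membrane potential dye, compounds up to 22.9 uM final. Fluorescence Ex 535/Em 590; RO 20-1724 (100 uM final) as reference.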

[14] = molecular target: Cytochrome P450 3A4 (Homo sapiens) (UniProt P08684); assay: qHTS Assay for Activators of Cytochrome P450 3A4 (AID 885); conditions: recombinant CYP3A4, Luciferin-PPXE luminescence, 60 min; series mostly up to 57.1 µM; note: nearly all actives have a fitted effect of over 65% in size
Sequence of Cytochrome P450 3A4 (Homo sapiens) (P08684 whole entry, looked up): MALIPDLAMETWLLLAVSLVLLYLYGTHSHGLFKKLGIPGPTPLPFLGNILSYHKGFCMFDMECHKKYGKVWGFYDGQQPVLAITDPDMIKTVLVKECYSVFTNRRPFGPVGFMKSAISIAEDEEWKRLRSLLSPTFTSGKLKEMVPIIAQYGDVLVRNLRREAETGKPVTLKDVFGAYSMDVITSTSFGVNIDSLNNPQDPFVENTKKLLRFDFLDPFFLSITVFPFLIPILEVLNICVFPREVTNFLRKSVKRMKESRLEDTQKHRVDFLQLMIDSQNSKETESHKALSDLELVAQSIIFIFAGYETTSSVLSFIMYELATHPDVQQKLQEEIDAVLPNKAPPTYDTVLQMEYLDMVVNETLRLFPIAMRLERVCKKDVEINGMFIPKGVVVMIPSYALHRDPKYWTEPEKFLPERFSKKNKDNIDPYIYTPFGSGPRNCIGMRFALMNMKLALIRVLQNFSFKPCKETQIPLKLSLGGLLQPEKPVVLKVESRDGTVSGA
Procedure, shortened: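 Human CYP3A4 dealkylates Luciferin-PPXE to luciferin, which luciferase detection converts to light. Substrate was at its KM (25uM), buffer 200mM KPO4, reaction 60 min at RT.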

[15] = molecular target: Ubiquitin carboxyl-terminal hydrolase 1 (Homo sapiens) (UniProt O94782); assay: Inhibitors of USP1/UAF1: Pilot qHTS (AID 504865); conditions: purified USP1/UAF1, Ub-rhodamine cleavage fluorescence; series mostly up to 54.9 µM;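 note: rhodamine fluorescence freed from ubiquitin-rhodamine substrate followed over time; top concentration of the series differs between compounds; % is set by controls: 0 for no effect and ±100 for the full control effect; nearly all actives have a fitted effect of over 35% in size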
Sequence of Ubiquitin carboxyl-terminal hydrolase 1 (Homo sapiens) (O94782 whole entry, looked up): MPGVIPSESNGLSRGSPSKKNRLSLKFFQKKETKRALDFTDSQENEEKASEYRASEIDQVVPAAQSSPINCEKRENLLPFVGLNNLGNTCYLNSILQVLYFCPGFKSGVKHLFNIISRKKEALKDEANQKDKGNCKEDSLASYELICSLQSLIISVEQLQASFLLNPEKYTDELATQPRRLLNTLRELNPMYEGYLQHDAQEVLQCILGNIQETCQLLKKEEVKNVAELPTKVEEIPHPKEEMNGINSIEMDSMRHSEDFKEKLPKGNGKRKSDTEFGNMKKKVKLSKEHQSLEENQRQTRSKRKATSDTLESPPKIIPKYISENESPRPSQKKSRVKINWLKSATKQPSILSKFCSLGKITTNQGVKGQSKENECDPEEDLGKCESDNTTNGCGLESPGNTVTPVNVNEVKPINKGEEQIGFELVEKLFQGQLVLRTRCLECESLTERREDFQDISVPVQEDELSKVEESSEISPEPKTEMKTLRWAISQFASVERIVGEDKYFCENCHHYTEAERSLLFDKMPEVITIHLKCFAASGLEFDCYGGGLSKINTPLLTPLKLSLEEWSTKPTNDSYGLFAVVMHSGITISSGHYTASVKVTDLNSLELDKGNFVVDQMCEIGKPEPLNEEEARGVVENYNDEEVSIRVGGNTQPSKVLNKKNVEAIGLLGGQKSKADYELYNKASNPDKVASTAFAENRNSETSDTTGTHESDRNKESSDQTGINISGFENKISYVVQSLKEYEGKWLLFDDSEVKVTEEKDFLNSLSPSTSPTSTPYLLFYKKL
Procedure, shortened: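 USP1/UAF1 complex (1nM) preincubated with compound 15 min at room temperature, then Ub-Rho substrate (150nM final) added. Fluorescence read kinetically at 480/540 nm, 6 reads every 60 seconds. Buffer: 50mM HEPES pH 7.8, 0.5mM EDTA, 0.1 mg/ml BSA, 1mM TCEP, 0.01% Tween-20.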

[16] = molecular target: Dual specificity protein kinase CLK4 (Homo sapiens) (UniProt Q9HAZ1); assay: qHTS Assay for Inhibitors of CDC-like Kinase 4 (ADP-FP Assay) (AID 1795); conditions: Transcreener ADP fluorescence polarization; series mostly up to 50 µM; note: potency is the fitted concentration of half-maximal effect; nearly all actives have a fitted effect of over 60% in size
Procedure, shortened: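 Recombinant human Clk4 (6.25 nM) phosphorylated RS repeat peptide (100 uM) with 1 uM ATP in Tris pH 7.5/MgCl2/EGTA/DTT/Triton buffer for one hour. ADP was quantified by Transcreener competitive fluorescence polarization against an ADP calibration curve.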

[17] = molecular target: Cytochrome P450 2C9 (Homo sapiens) (UniProt P11712); assay: qHTS Assay for Inhibitors and Substrates of Cytochrome P450 2C9 (AID 883); conditions: recombinant CYP2C9, luciferin-H luminescence, 60 min; series mostly up to 57.1 µM; note: % is set by controls: 0 for no effect and ±100 for the full control effect; nearly all actives have a fitted effect of over 60% in size
Sequence of Cytochrome P450 2C9 (Homo sapiens) (P11712 whole entry, looked up): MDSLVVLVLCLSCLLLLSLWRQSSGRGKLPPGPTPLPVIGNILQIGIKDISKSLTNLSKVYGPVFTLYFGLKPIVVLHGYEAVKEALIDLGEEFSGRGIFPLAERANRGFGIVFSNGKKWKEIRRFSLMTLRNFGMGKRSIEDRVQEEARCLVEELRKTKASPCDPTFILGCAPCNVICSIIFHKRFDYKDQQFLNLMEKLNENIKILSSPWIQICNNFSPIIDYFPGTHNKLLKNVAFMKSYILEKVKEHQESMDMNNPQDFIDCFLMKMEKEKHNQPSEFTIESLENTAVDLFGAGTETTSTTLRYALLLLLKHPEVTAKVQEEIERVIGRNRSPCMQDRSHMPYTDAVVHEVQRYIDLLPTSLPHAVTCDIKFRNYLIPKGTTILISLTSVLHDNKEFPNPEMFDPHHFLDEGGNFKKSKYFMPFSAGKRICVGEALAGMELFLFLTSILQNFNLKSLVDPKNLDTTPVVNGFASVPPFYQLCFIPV
Procedure, shortened: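 A luminogenic readout tracked human CYP2C9 (10nM) converting deoxyluciferin (100uM, at KM) in 25mM KPO4 during 60 min at 37C with regenerated NADPH. Values normalized to 57uM sulphaphenazole as complete inhibition.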

[18] = molecular target: Cytochrome P450 2C19 (Homo sapiens) (UniProt P33261); assay: qHTS Assay for Inhibitors and Substrates of Cytochrome P450 2C19 (AID 899); conditions: recombinant CYP2C19, luciferin-H EGE luminescence; series mostly up to 57.1 µM; note: % is set by controls: 0 for no effect and ±100 for the full control effect; nearly all actives have a fitted effect of over 60% in size
Procedure, shortened: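 NADPH-dependent conversion of Luciferin-H EGE (10uM, at KM) by 5nM enzyme in 50mM KPO4, 60 min at 37C following 10 min compound preincubation. Stopped with luciferin detection buffer; luminescence read after 20 min.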

[19] = qHTS Assay for Identification of Small Molecule Agonists for Hypoxia Response Element Signaling Pathway (AID 914; active = well fitted activation curve with a large enough effect in the signal ratio, with a control signal flat, not every such curve was filed as active; the % refers to the signal ratio; note: potency is the fitted concentration of half-maximal effect); conditions: ME-180 (cervical carcinoma) HRE-bla reporter, beta-lactamase ratio, CoCl2, 17 h; activation: stronger effect = higher value
Procedure, shortened: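 Reporter activity (beta-lactamase, CCF4 460nm/530nm ratio) in HRE-bla ME-180 cells is recorded after 17 h compound exposure with EC50 CoCl2 at 37 degrees Celsius. AC50 values come from titration data.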

[20] = measured here: cell count channel max response
[21] = measured here: lipid channel max response

CN(C)C(=O)c1ccc(-c2cc(Nc3ccccc3)ncn2)cc1
33.4%: max response [8, 20]
inactive: Potency [1] > 11.4 µM | activity change, negative = inhibition [2] -5.39% | activity change, negative = inhibition [4] 4.63% | activity, negative = inhibition [5] 4.86% | Potency [6] > 46 µM | Potency [7] > 46 µM | activity change, negative = inhibition [8] 6.97% | Potency [11]
active: Potency [3] 12.6 µM | Potency [9] 14.1 µM | Potency [10] 14.1 µM
40.6%: max response [8, 21]

COc1ncc2nc(C)c(=O)n(C3CC3)c2n1
inactive: Potency [1] > 11.4 µM | activity change, negative = inhibition [2] -5.11% | activity change, negative = inhibition [4] -4.48% | activity, negative = inhibition [5] -11.2% | Potency [6] > 9.22 µM | Potency [7] > 46 µM | outcome [12] | Potency [13] | Potency [14] | activity change, negative = inhibition [8] 4.19% | Potency [9] | Potency [10] | Potency [15] | Potency [11]
active: Potency [3] 3.98 µM
29.7%: max response [8, 21]
28.7%: max response [8, 20]

Cn1cc(-c2nc3cnc(Oc4ccccc4)nc3n(C)c2=O)c2ccccc21
active: Potency [3] 12.6 µM
14.6%: max response [8, 20]
18.4%: max response [8, 21]
inactive: Potency [1] > 11.4 µM | activity change, negative = inhibition [2] 0.766% | activity change, negative = inhibition [4] -2.6% | activity, negative = inhibition [5] 24.9% | Potency [6] > 9.22 µM | Potency [7] > 46 µM | outcome [12] | activity change, negative = inhibition [8] -0.452% | Potency [9] | Potency [10] | Potency [15] | Potency [11]

COCCNc1ncnc2ccc(-c3cccc(NS(C)(=O)=O)c3)cc12
inactive: activity change, negative = inhibition [2] -19.3% | activity, negative = inhibition [5] -4.92% | Potency [6] > 46 µM | Potency [7] > 46 µM | Potency [13] | Potency [14] | activity change, negative = inhibition [8] 1.59% | Potency [15] | Potency [11]
-7.54%: max response [8, 21]
-7.37%: max response [8, 20]
active: Potency [3] 0.794 µM | Potency [9] 12.6 µM | Potency [10] 8.91 µM | Potency [16] 11.2 µM

COc1ccc(-n2c(=O)c(-c3cccs3)nc3cnc(N(C)C)nc32)cc1
25.4%: max response [8, 21]
inactive: Potency [1] > 11.4 µM | activity change, negative = inhibition [2] -10.2% | Potency [3] | activity change, negative = inhibition [4] -4.88% | activity, negative = inhibition [5] -9.54% | Potency [6] > 9.22 µM | Potency [7] > 46 µM | outcome [12] | Potency [17] | Potency [18] | activity change, negative = inhibition [8] 7.83% | Potency [9] | Potency [10] | Potency [15] | Potency [11]
19%: max response [8, 20]

COc1ncc2nc(-c3ccc(F)cc3)c(=O)n(C)c2n1
17.8%: max response [8, 20]
inactive: Potency [1] > 11.4 µM | Potency [6] > 9.22 µM | Potency [7] > 46 µM | outcome [12] | Potency [13] | Potency [14] | activity change, negative = inhibition [8] 7.5% | Potency [9] | Potency [10] | Potency [11]
25.2%: max response [8, 21]
active: Potency [3] 0.501 µM | Potency [19] 3.16 µM
